Hits are enriched below; roughly 21% of the tested compounds scored in any of these assays.
ELG1 DNA repair: inhibitors of ELG1-dependent DNA repair in HEK293T cells. AID 504467. actives 2.3% (n = 330,000). HEK293T ELG1-luciferase reporter, luminescence, 16 h; DNA damage induced by 5-fluorouridine. Potency, µM (doses to about 46.1 µM), without a hit: top-dose activity change, negative = inhibition, usual class: inhibitors; also: potency is read from the fitted curve at half-maximal effect; nearly all actives have a fitted effect of over 55% in size
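Quantitative HTS, concentration-response format. 2,000 cells/well co-treated with 5-fluorouridine and compound, 16 hr in 5% CO2 at 37 °C; ONE-Glo luminescence read after 30 min.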
TDP1 cell noCPT: qHTS for Inhibitors of human tyrosyl-DNA phosphodiesterase 1 (TDP1): qHTS in cells in absence of CPT; Potency, µM (titrated, usually from 46.2 µM), for inactives: at the highest dose activity change, negative = growth inhibition, usual class: inhibitors; actives 15% (n = 420,000); DT40 Tdp1-/- hTDP1 cells, no CPT, ATP luminescence, 48 h; also: potency is read from the fitted curve at half-maximal effect; nearly all actives have a fitted effect of over 55% in size
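Growth of hTDP1-complemented DT40 Tdp1-knockout cells is measured by ATP luminescence after at least 48 hr compound exposure at 37 °C, with DMSO substituting for the 20 nM CPT used in the parallel screen.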
IL-1B inflam inh: inflammasome signaling inhibition, IL-1 beta readout; THP-1 LPS/ATP IL-1B secretion, AlphaLISA, 16 h; hits give low values; activity change, % at 57.5 µM; actives 4.7% (n = 360,000); AID 743279; in the data active = activity change below about -50%; inconclusive = mostly about -30% to -49%
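Secreted IL-1B measured by AlphaLISA bead assay after 16 h compound exposure of THP-1 cells; compounds (final up to 57.5 uM) added 1 h before LPS (250 ng/mL) and ATP (1.25 mM) stimulation; lower signal means less secretion.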
RORgamma inh: blocks mouse ROR gamma transcriptional activity; actives 5.4% (n = 310,000); Potency, µM (doses to about 53.6 µM), without a hit: top-dose activity change, negative = inhibition, actives largely listed as inhibitors; AID 2551; Drosophila S2 Gal4-RORgamma UAS-luciferase reporter, 20 h; also: potency is read from the fitted curve at half-maximal effect; nearly all actives have a fitted effect of over 60% in size
Target sequence (P51450 whole entry, looked up, the tested form may be a part): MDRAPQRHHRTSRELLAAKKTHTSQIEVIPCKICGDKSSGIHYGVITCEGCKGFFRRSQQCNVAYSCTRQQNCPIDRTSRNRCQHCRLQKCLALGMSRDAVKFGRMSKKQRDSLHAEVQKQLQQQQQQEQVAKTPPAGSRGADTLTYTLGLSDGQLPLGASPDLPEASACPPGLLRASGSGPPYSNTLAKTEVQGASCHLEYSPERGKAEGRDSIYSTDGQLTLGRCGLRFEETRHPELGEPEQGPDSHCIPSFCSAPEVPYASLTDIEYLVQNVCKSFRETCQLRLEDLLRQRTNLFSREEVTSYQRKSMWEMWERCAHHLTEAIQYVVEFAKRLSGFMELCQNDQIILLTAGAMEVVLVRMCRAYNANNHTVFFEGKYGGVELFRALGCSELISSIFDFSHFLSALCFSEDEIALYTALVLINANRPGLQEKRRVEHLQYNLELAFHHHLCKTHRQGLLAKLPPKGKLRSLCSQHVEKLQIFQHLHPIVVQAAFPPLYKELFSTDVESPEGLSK
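Using a luciferase readout, inhibitors were identified by reduced reporter activity in Drosophila cells coexpressing a copper-inducible Gal4–ROR gamma fusion and UAS-driven Photinus luciferase, incubated 20 hr after 700 uM copper sulfate.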
DT40 TDP1 CPT: DT40-hTDP1 cell growth loss with CPT | chicken DT40 Tdp1-/-;hTDP1 cells + 20 nM CPT, ATP luminescence, 48 h | Potency, µM (top dose mostly 46.2 µM), inactives show at the highest dose activity change, negative = growth inhibition, hits mostly inhibitors | actives 12% (n = 420,000) | AID 686979; also: potency is read from the fitted curve at half-maximal effect; nearly all actives have a fitted effect of over 55% in size
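Chicken DT40 Tdp1-/- cells complemented with human TDP1, 400 cells/well, exposed to compounds plus 20 nM camptothecin for at least 48 h at 37 C; viability read as ATP content by CellTiter-Glo luminescence.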
VP16 counter: inhibits Gal4-VP16 luciferase reporter, ROR gamma counter-screen | Drosophila S2 Gal4-VP16 UAS-luciferase, luminescence, 20 h | Potency, µM (series often up to 53.6 µM), for the others: at the top dose activity, negative = inhibition, actives largely listed as inhibitors | actives 3.5% (n = 310,000);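 also: Gal4-VP16 expression switched on by copper sulfate through the metallothionein promoter; potency is read from the fitted curve at half-maximal effect; nearly all actives have a fitted effect of over 50% in size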
* = called active by the depositor; ? = inconclusive; . = no result shown; [ ] = remark or other dose. Unless noted, calls follow the shape of the dose curve; as a rule, active = well fitted curve in the direction sought with a large enough effect; inconclusive = small, poorly fitted or top-dose-only effect, or another doubt; inactive = no such curve, though single readings can be large; an effect the other way counts as inactive or inconclusive. % is scaled to controls: 0 for no effect and ±100 for the full control effect.

SMILES	ELG1 DNA repair	TDP1 cell noCPT	IL-1B inflam inh	RORgamma inh	DT40 TDP1 CPT	VP16 counter
CC1CN(C2CCCCC2)C(=S)NC1=O (stereo not drawn)	.	9%	12	.	2%	.
COCCCNC(=O)c1cc2c(=O)oc3ccc(C)cc3c2s1	.	5.8µM*	.	.	6.5µM*	.
FC(F)(F)c1nnc(-c2ccccc2)nc1Sc1ccccc1	23%	10µM*	-121*	?	15µM*	?
CC(=O)/C(C#N)=C1\NC(=O)C(Cc2ccc(F)cc2)S1 (stereo not drawn)	-4%	1.3µM*	21	31%	?	-1%
O=c1c2cn[nH]c2nc(SCc2ccc3c(c2)OCCO3)n1-c1ccccc1	?	?	-1	?	-23%	?
COc1ccc(NC(=O)/C(C#N)=C/c2ccc(C)o2)cc1	.	?	.	.	-23%	.
COc1cc(CNCc2ccccn2)ccc1OCc1ccc(Cl)cc1Cl	-7%	?	-53*	11µM*	?	-23%
Cn1c(CCN2CCCCC2)nc2cc(NC(=O)COc3ccc([N+](=O)[O-])cc3)ccc21	-7%	18µM*	?	1%	-29%	5%
N#CC1=C2N=C(N)c3c(sc4c3CCCCC4)N2C2=C(C(=O)CCC2)C1c1ccccc1 (stereo not drawn)	-27%	?	49	11µM*	?	?
O=C(NCCc1csc(-c2ccc(F)cc2)n1)c1ccco1	.	-26%	.	.	?	.
C=CSc1sc(Cl)c(N(CC)CC)c1[N+](=O)[O-]	4%	-23%	11	-15%	-18%	4%
CCC(C)NC(=S)N(Cc1cc2cc(C)ccc2n2nnnc12)CC(C)(C)NC(C)C (stereo not drawn)	5%	16µM*	7	.	16µM*	.
O=C(NC(=S)NCCN1CCOCC1)c1ccc(Cl)cc1Cl	?	-4%	-1	4µM*	2%	?
O=C(OCC(=O)N1CCC(Cc2ccccc2)CC1)c1ccccc1NCCO	0%	?	-5	.	?	.
COc1cccc(CNC(=O)C2CCCN(c3nn4c(=O)cc(C)nc4s3)C2)c1OC (stereo not drawn)	-3%	-11%	-14	0%	-30%	9%
COc1ccc(NC(=O)C(C)n2nc(C)c3c(C)n(-c4ccccc4)nc3c2=O)cc1Cl (stereo not drawn)	.	?	.	.	-28%	.
Nc1ccccc1C(=O)CC(N)C(=O)O (stereo not drawn)	.	-16%	.	13µM*	-3%	28µM*
CCC(=O)Nc1cc(ON=C(C)C)cc([N+](=O)[O-])c1	-4%	-2%	-2	2%	11%	0%
Cc1nc(C)n(CC(=O)N2CCOc3ccc(CN4CCN(C)C[C@@H]4c4ccccc4)cc3C2)n1	.	-16%	.	.	-9%[9.04 µM]	.
O=C(CC(=O)Nc1cccc(Cl)c1)N/N=C\c1ccccc1	-9%	0.29µM*	-28	39%	?	-15%
Cc1ccc(F)cc1NC(=O)Cn1c(=O)nc(-c2ccccc2F)c2cc(Cl)ccc21	.	?	.	.	-29%	.
CC(C)CC1C(=O)N(Cc2cn(CCC3OCCO3)nn2)CCS(=O)(=O)N1Cc1ccc(-c2ccc(F)nc2)cc1 (stereo not drawn)	.	-24%	8	.	0%	.
CC(=O)c1c(OC(=O)c2ccccc2)ccnc1C(F)(F)F	11%	14%	-7	.	5%	.
C=CCN(c1ccccc1OC)S(=O)(=O)c1cccc(C(=O)OCC(=O)c2c(N)n(C)c(=O)n(C)c2=O)c1	.	18µM*	6	.	?	.
Cc1nc(N)sc1-c1csc(Nc2ccccn2)n1	?	?	-24	?	?	-3%
SMILES	ELG1 DNA repair	TDP1 cell noCPT	IL-1B inflam inh	RORgamma inh	DT40 TDP1 CPT	VP16 counter
O=C(Nc1ccc(OCC(F)(F)C(F)F)c(C(F)(F)F)c1)c1ccc(Cl)cc1	.	?	-104*	.	23µM*	.
CCC(C)(C)NC(=O)c1cc(C(=O)OC)cc([N+](=O)[O-])c1	10%	14%	15	-19%	0%	-4%
Nc1nc(-c2ccc(Cl)cc2)cc(C(F)(F)F)n1	27%	-1%	-4	-24%	-16%	-7%
CCCC(=O)Nc1nc2ccc(S(=O)(=O)N3CCCCC3)cc2s1	?	1.3µM*	30	23%	1.3µM*	-2%
CC1(CCc2ccccc2)NC(=S)N(c2ccccc2)N1 (stereo not drawn)	18%	-17%	17	?	-6%	20µM*
COc1ccc(N=CC2CCCCC2=O)c([N+](=O)[O-])c1 (stereo not drawn)	.	?	-85*	.	?	.
CCc1ccc2[nH]c(O)c(N=NC3=NC(=O)CS3)c2c1	9%	1.8µM*	37	-20%	2.6µM*	11%
COc1ccc(OC)c(NC(=O)Nc2nc(C(N)C(C)C)cs2)c1 (stereo not drawn)	.	?	-63*	.	?	.
COc1ccc(CNCC(O)(c2ccccc2)c2ccc(F)cc2)cc1 (stereo not drawn)	0%	15µM*	-89*	16%	21µM*	?
O=C(Nc1nc2ccccc2[nH]1)c1cccs1	?	-13%	-14	5µM*	?	13µM*
COc1ccc(CNC(=O)CN2C(=O)CSc3ccc(S(=O)(=O)N(C)C)cc32)cc1	.	-29%	.	.	-24%	.
CCOc1cc(N2CCOCC2)c(OCC)cc1NC(=O)COc1ccccc1[N+](=O)[O-]	?	?	-80*	-17%	-10%	2%
N/C(=N\OS(=O)(=O)c1ccc(Cl)cc1)c1ccccn1	?	16µM*	84	1%	?	-2%
COC(=O)N/N=C/c1ccccc1Cl	-4%	-6%	-16	8%	2%	16%
CC(C)(C)OC(=O)N1CCC[C@@H]1C(=O)N1CCC[C@@H]1C(=O)NCc1ccccc1Cl	.	-26%	20	.	-19%	.
O=C(OCc1cn([C@H]2CN(C(=O)C3CCCCC3)[C@@H](c3ccc(Cl)cc3)C[C@@H]2O)nn1)c1ccccc1	.	21µM*	-20	.	?	.
NC(=O)N[C@H]1NC(=O)NC1=O	.	.	.	-11%[2.98 µM]	.	-4%[17 µM]
CCCN(C)C[C@@H]1Oc2ncc(Br)cc2C(=O)N([C@@H](C)CO)C[C@H]1C	.	-20%	23	.	-10%	.
COc1cccc(CNC(=O)[C@@H]2CCCN2C(=O)[C@H]2CCCCN2C(=O)c2cccc(Cl)c2)c1	.	?	-20	.	6%	.
COc1ccccc1C(=O)Nc1nnc(SCc2cc(=O)c3ccccc3[nH]2)s1	.	15µM*	.	.	15µM*	.
O=C(Nc1cccc([N+](=O)[O-])c1)C(=O)N1CCCCC1	?	?	-18	19%	-19%	6%

Assay outcomes from PubChem.
